Screens: PubChem, several laboratories
EWS-Fli inh: inhibitors of EWS/Fli oncoprotein transcriptional activity | A673 NR0B1-luciferase reporter, viability-normalised | inhibition, % at 12.6 µM | 350,000 tested, 0.67% active | AID 651661;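 active means mean inhibition of at least 50% after viability correction, with every replicate also passing that limit; inconclusive means mean reaches 50% but only one of two replicates passes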;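 further: firefly luciferase signal divided by Alamar Blue viability fluorescence both relative to DMSO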
Shn3 inh set2: inhibitors of Schnurri-3 3'UTR reporter in osteoblasts | AID 588674 | 360,000 tested, 0.52% active | inhibition, % at 12.5 µM | Clone20 osteoblast Shn3 3'UTR firefly luciferase, 24 h;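 active means mean inhibition of at least 75% with every replicate also reaching 75%; inconclusive means mean inhibition at least 75% but some replicate below; inactive means mean inhibition below 75%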;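 further: 0% = median of neutral control wells and 100% = pilot-screen positive control compound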
PAX8 inh HTS: PAX8 transcriptional activity inhibition; RMG-I TPO-luciferase reporter, SteadyGlo, 24 h; inhibition, % at 12.6 µM; 360,000 tested, 1.2% active;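 active means mean replicate inhibition at least 60% with every replicate also reaching 60%; inconclusive means only one of the two criteria is met; inactive means mean below 60% and not all replicates reaching 60%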;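 further: luciferase light reporting Pax8 driven TPO promoter activity; plate controls were median of neutral control wells for no effect and mitoxantrone controls for full effect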
ABHD5-PLIN5 inh: inhibitors of human ABHD5-perilipin-5 interaction; Q00G26+Q8WTS1; Split G. princeps luciferase complementation, luminescence, 4 h; inhibition, % at 4 µM; 360,000 tested, 0.78% active;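 active means inhibition above the mean inhibition across every tested compound plus 3 SD, cut at about 22% in these data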;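 further: 0% = DMSO only wells and the 100% control is not disclosed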
Target sequence (Q00G26 whole entry, looked up): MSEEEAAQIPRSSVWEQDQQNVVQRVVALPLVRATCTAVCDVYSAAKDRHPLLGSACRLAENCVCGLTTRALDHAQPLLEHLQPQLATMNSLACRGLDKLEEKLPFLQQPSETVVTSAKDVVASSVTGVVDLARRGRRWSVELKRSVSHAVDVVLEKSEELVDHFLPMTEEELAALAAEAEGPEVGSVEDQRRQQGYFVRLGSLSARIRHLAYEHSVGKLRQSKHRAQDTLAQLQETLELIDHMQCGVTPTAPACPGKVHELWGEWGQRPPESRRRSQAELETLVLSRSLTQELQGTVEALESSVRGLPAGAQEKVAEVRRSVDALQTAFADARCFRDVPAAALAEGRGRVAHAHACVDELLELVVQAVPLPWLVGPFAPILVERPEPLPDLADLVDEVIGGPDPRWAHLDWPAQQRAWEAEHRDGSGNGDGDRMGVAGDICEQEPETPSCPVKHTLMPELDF
Target sequence (Q8WTS1 whole entry, looked up): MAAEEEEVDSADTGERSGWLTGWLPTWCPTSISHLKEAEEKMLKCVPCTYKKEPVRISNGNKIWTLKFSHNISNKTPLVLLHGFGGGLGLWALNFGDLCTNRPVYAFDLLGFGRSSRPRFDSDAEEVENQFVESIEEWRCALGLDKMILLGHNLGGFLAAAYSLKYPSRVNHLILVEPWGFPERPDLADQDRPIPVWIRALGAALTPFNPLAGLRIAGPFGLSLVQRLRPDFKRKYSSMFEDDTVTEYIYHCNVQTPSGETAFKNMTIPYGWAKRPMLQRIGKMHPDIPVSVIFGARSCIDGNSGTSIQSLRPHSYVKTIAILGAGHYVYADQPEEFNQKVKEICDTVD
Peg3 promoter: reduces Peg3 promoter-driven luciferase expression in HeLa. inhibition, % at 20 µM. AID 588405. HeLa PEG-Prom luciferase reporter, luminescence, overnight. 360,000 tested, 1.7% active;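 active means inhibition of at least 50% at 20 µM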
MITF TRPM1 inh: reduces MITF-dependent TRPM1 promoter luciferase signal | SK-MEL-5 TRPM1 promoter luciferase, 24 h | 330,000 tested, 0.83% active | AID 488899 | inhibition, % at 12.5 µM;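 active means mean inhibition across replicates of 60% or more, whatever share of single replicates reaches that level; inconclusive means some that reach 60%, reason not given; inactive means mean inhibition across replicates below 60%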
* = called active by the depositor. Shown are actives, neighbours in structure and some others; about 3% of the full set was active somewhere.

What do the screens show for `O=C(Cc1ccccn1)N1CCCCN2[C@H](CO)[C@H](c3ccc(-c4ccccc4)cc3)[C@@H]2C1`?
EWS-Fli inh: -4; PAX8 inh HTS: -1

What do the screens show for `CCn1nc(-c2ccccc2)nc2c(=O)n(C)c(=O)nc1-2`?
Shn3 inh set2: 8; ABHD5-PLIN5 inh: -18; Peg3 promoter: 8; MITF TRPM1 inh: 99*

What do the screens show for `N#Cc1c(Br)n(C2OC(CO)C(O)C2O)c2ncnc(N)c12` (stereo not given)?
EWS-Fli inh: 30; Shn3 inh set2: 35; PAX8 inh HTS: 82*; ABHD5-PLIN5 inh: -6; Peg3 promoter: 61*; MITF TRPM1 inh: 36

How did C=C1C(=O)O[C@H]2C[C@@H](C)[C@@H]3C=CC(=O)[C@@]3(C)C[C@H]12 do in these assays?
EWS-Fli inh: 59*; PAX8 inh HTS: 108*

Results for C/C=C/c1ccc(C2[C@@H]3CN(C(=O)CN(C)C)C[C@H]2N3)cc1 (stereo not given in full) ?
EWS-Fli inh: -2; PAX8 inh HTS: -18

What do the screens show for `C=C1C(=O)O[C@@H]2C[C@@H](C)[C@@H]3C=CC(=O)[C@@]3(C)[C@@H](OC(=O)CC(=O)O[C@H]3[C@@H]4C(=C)C(=O)O[C@@H]4C[C@@H](C)[C@@H]4C=CC(=O)[C@]43C)[C@H]12`?
EWS-Fli inh: 55*; Shn3 inh set2: 96*; PAX8 inh HTS: 109*; ABHD5-PLIN5 inh: 99*; Peg3 promoter: 105*; MITF TRPM1 inh: 98*

Results for CC(=O)c1ccc2c(c1)C1C(Cl)C(Sc3ccccc3[N+](=O)[O-])CC1C(c1ccccc1[N+](=O)[O-])N2 (stereo not given) ?
Shn3 inh set2: 27; PAX8 inh HTS: 63*; ABHD5-PLIN5 inh: 7; Peg3 promoter: 26; MITF TRPM1 inh: 2

How did O=C1NC(=O)C(=Cc2cn(CCOc3ccc4c(c3)OCO4)c3ccccc23)C(=O)N1 do in these assays?
Shn3 inh set2: 13; ABHD5-PLIN5 inh: -12; Peg3 promoter: 64*; MITF TRPM1 inh: -1

Results for COc1cc(C2c3cc4c(cc3CC3COC(=O)C32)OCO4)cc(OC)c1OC (stereo not given) ?
EWS-Fli inh: 57*; Shn3 inh set2: 18; ABHD5-PLIN5 inh: -2; Peg3 promoter: -14

What do the screens show for `Cc1ccc(N2C(=O)NC(=O)/C(=C/c3ccc(-c4ccc(C(=O)O)c(Cl)c4)o3)C2=O)cc1`?
EWS-Fli inh: 14; Shn3 inh set2: 5; PAX8 inh HTS: 6; ABHD5-PLIN5 inh: 22*; Peg3 promoter: 10; MITF TRPM1 inh: -2

Results for O=c1[nH]c2ccccc2n1C1CCN(C(c2cccc3ccccc23)c2nnnn2-c2ccc3c(c2)OCCO3)CC1 (stereo not given) ?
EWS-Fli inh: 10; Shn3 inh set2: 17; PAX8 inh HTS: 98*; ABHD5-PLIN5 inh: 8; Peg3 promoter: 71*

What do the screens show for `COC(=O)C1=C(c2cccc(OCc3ccccc3)c2)C[C@@H]2CC[C@H]1N2C(=O)NCc1ccc([N+](=O)[O-])cc1`?
EWS-Fli inh: 8; Shn3 inh set2: 28; PAX8 inh HTS: 25; ABHD5-PLIN5 inh: -9; Peg3 promoter: 18; MITF TRPM1 inh: 5

Results for c1cncc(-c2ccc(C3[C@H]4CNC[C@@H]3N4CC3CC3)cc2)c1 (stereo not given in full) ?
EWS-Fli inh: -12; PAX8 inh HTS: -9

Results for COc1ccc(-n2c(/C=C/c3ccc(O)c(O)c3)nc3ccccc3c2=O)cc1 ?
EWS-Fli inh: 17; Shn3 inh set2: -41; PAX8 inh HTS: 56; ABHD5-PLIN5 inh: 1; Peg3 promoter: 55*; MITF TRPM1 inh: 9

Results for COC1=C[C@@H]2C3=C([C@@H]2C1=O)[C@@H](NC(C)=O)CCc1cc(OC)c(OC)c(OC)c13 ?
EWS-Fli inh: -2; Shn3 inh set2: 8; PAX8 inh HTS: 2; ABHD5-PLIN5 inh: 2; Peg3 promoter: -6; MITF TRPM1 inh: 0

Results for COc1cccc(-c2ccc([C@@H]3[C@@H](CO)N4CCCCN(C(=O)Cc5ccncc5)C[C@H]34)cc2)c1 ?
PAX8 inh HTS: -16

What do the screens show for `Cc1cccc(S(=O)(=O)N2[C@@H]3c4ccc(-c5ccccc5)c(=O)n4C[C@H]2[C@H](CO)[C@H]3C(=O)O)c1`?
EWS-Fli inh: 1; PAX8 inh HTS: -4

Results for COc1cccc(C(=O)N2CCC3(CC2)OCCO3)c1 ?
EWS-Fli inh: -6; Shn3 inh set2: -10; PAX8 inh HTS: 16; ABHD5-PLIN5 inh: 0; Peg3 promoter: 10; MITF TRPM1 inh: 12

What do the screens show for `CC(C)CNC(=O)c1c(N)n(Cc2ccco2)c2nc3ccccc3nc12`?
Shn3 inh set2: -5; ABHD5-PLIN5 inh: 22; Peg3 promoter: 18; MITF TRPM1 inh: 16

How did O=C(c1ccccc1)C(CN1CCCC1)c1ccccc1 (stereo not given) do in these assays?
Shn3 inh set2: inconclusive; PAX8 inh HTS: 100*; ABHD5-PLIN5 inh: 17; Peg3 promoter: 105*

What do the screens show for `COc1ccc(/C=C2\C(=O)NC(=S)N(C)C2=O)cc1C`?
EWS-Fli inh: -3; Shn3 inh set2: 20; PAX8 inh HTS: -3; ABHD5-PLIN5 inh: -15; Peg3 promoter: 14; MITF TRPM1 inh: 16

What do the screens show for `CC(=O)OC(C)(C)/C=C/C(=O)[C@](C)(O)C1[C@H](O)C[C@@]2(C)C3CC=C4C(C[C@H](O)C(=O)C4(C)C)[C@]3(C)C(=O)C[C@]12C` (stereo not given in full)?
Shn3 inh set2: 62; ABHD5-PLIN5 inh: 10; Peg3 promoter: 104*; MITF TRPM1 inh: 91*

What do the screens show for `CCOC(=O)C1(c2ccccc2)CCN(CCC(=O)Nc2cccc(Br)c2)CC1`?
EWS-Fli inh: 25; Shn3 inh set2: 31; PAX8 inh HTS: 57; ABHD5-PLIN5 inh: 5; Peg3 promoter: 59*; MITF TRPM1 inh: 19

What do the screens show for `CC(C)c1oc(=O)cc2c1[C@@H](O)[C@H]1OC(=O)[C@@]3(C)C[C@@H](O)[C@@H](O)[C@@]2(C)C13` (stereo not given in full)?
EWS-Fli inh: 49; Shn3 inh set2: -15; PAX8 inh HTS: 86*; ABHD5-PLIN5 inh: 2; Peg3 promoter: 91*; MITF TRPM1 inh: 64*

What do the screens show for `CC(=O)O[C@H]1[C@H]2O[C@]23[C@@H]2CC[C@]4(O)C[C@@H](O)CC[C@]4(C)C2CC[C@]3(C)[C@H]1c1ccc(=O)oc1` (stereo not given in full)?
Shn3 inh set2: 12; ABHD5-PLIN5 inh: 5; Peg3 promoter: 101*; MITF TRPM1 inh: 79*

What do the screens show for `O=C1NC(=O)N(Cc2ccccc2Cl)C(=O)/C1=C/c1cccs1`?
EWS-Fli inh: 30; Shn3 inh set2: -1; PAX8 inh HTS: 14; ABHD5-PLIN5 inh: -1; Peg3 promoter: 60*; MITF TRPM1 inh: 56

Results for COC(=O)C1=C(c2ccc(OCc3ccccc3)cc2)C[C@@H]2CC[C@H]1N2C(=O)NCc1ccc(C(C)(C)C)cc1 ?
EWS-Fli inh: 30; Shn3 inh set2: inconclusive; PAX8 inh HTS: 86*; ABHD5-PLIN5 inh: -9; Peg3 promoter: 2
